For 36 compounds, composite z-score results are on record in PubChem BioAssay.

Sequence of Dickkopf-related protein 1 (Homo sapiens) (O94907 whole entry, looked up): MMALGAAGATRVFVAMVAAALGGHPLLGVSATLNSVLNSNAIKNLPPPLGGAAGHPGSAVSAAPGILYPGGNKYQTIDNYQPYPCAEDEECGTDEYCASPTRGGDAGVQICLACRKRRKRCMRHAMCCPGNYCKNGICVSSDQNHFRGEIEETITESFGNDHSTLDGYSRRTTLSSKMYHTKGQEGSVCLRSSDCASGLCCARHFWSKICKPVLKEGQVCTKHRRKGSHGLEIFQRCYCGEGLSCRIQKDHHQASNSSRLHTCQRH

The assay concerns the target Dickkopf-related protein 1 (Homo sapiens) (UniProt O94907). Kind of assay: small molecules binding DKK1 protein – biochemical, small-molecule microarray, 635 nm fluorescence scan, primary screen (AID 1106).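 Further: score merges emission near 667 nm with signal to noise over three replicate slides.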 Conditions: higher = more signal.
`N#Cc1ccc(NN2C(C(O)c3ccc(Br)cc3)C=CC3C(=O)N(c4ccccc4)C(=O)C32)cc1` (stereo unspecified): the composite z-score worked out at 0.316.

As for `CC1CC/C=C\[C@H]2OC34C=CCN(c5ccc(Cl)cc5)C(=O)[C@H]3N(C(C)CO)C(=O)[C@]4(C)C2C(=O)O1` (stereo partly specified), the composite z-score is -0.945.

As for `CO[C@H]1O[C@H](CO)[C@@H](OC(=O)Nc2ccc(Br)cc2)[C@@H]2OC(=O)[C@@H](Cc3ccccc3)C/C=C/C[C@H](Cc3ccccc3)C(=O)O[C@@H]12`, the composite z-score was -0.0375.

In the case of `CCOC(=O)C[C@H]1[C@H](OC(=O)c2cc3ccccc3oc2=O)[C@@H](NC(=O)c2ccccc2)c2cc(OCCCO)ccc2N1C(=O)c1ccccc1`, the composite z-score stood at 0.415.

As to `O=C1OCCC=C[C@H]2OC34C=CCN(c5ccc6ccccc6c5)C(=O)[C@H]3N(CCCO)C(=O)[C@@H]4C12` (stereo partly specified), the composite z-score is -1.8.

For `O=C1C2C=CC(C(O)C3CC=CCC3)N(Nc3ccccc3)C2C(=O)N1c1ccccc1` (stereo unspecified), the composite z-score was determined as 0.333.

On to `Cc1ccc(S[C@]2(C(=O)NC(C)C)CC(=O)N(Cc3cc(C(F)(F)F)cc(C(F)(F)F)c3)[C@@H]2c2ccc(CO)cc2)cc1`, for which the composite z-score is -1.5.

Compound `CCOC(=O)C[C@H]1[C@H](OC(=O)c2ccccc2-c2ccccc2)[C@@H](NC(=O)c2ccc3ccccc3n2)c2cc(OCCCO)ccc2N1C(=O)Cc1ccc(OC)cc1` gave a composite z-score of 0.0349.

As for `CC(C)c1ccc(NN2C(C(O)c3ccc(C#N)cc3)C=CC3C(=O)N(c4ccccc4)C(=O)C32)cc1` (stereo unspecified), the composite z-score is -0.103.

Take `CCC#CCN(Cc1ccccc1Br)[C@H](/C=C/C1CC1)[C@@H](O)Cc1ccccc1`: the composite z-score was -0.642.

`C=C[C@@H](OC)[C@H](OC(=O)Nc1ccc(OC)cc1)c1ccc(O)c(F)c1`: the composite z-score is 0.171.

Take `C=CCC(OC(C)=O)[C@@H]1[C@@H](N(Cc2ccc(-c3cccc(C(F)(F)F)c3)o2)C(=O)c2ccc(-c3ccccc3)cc2)c2cc(OCCCO)ccc2N1C(=O)Cc1ccc2ccccc2c1` (stereo partly specified): the composite z-score is -0.403.

Compound `CCOC(=O)C1=C[C@@H](c2ccccc2)N(S(=O)(=O)c2ccc(C)cc2)[C@H]1c1ccc(OC)cc1` had a composite z-score of 0.0786.

Compound `CS(=O)(=O)CCOC(=O)C1=CC(CCCO)=CC(c2ccc(CN3CCCC3)cc2)N(Cc2sc3ccccc3c2Cl)C=C1C(=O)OCCS(C)(=O)=O` (stereo unspecified) yielded a composite z-score of 0.858.

`CCOC(=O)C[C@H]1[C@H](OC(=O)Cc2ccc3c(c2)OCO3)[C@@H](NC(=O)c2ccc3ccccc3n2)c2cc(OCCCO)ccc2N1C(=O)c1ccc2ccccc2n1` gave a composite z-score of 0.483.

`C=CCC(OC(C)=O)[C@@H]1[C@@H](N(Cc2ccc(-c3ccccc3)cc2)C(=O)c2ccc(-c3ccccc3)cc2)c2cc(OCCCO)ccc2N1C(=O)c1ccc2ccccc2c1` (stereo partly specified) had a composite z-score of 0.0004.

With `Cc1ccc(NN2C(C(O)c3c(F)cccc3Cl)C=CC3C(=O)N(C4CCCCC4)C(=O)C32)cc1` (stereo unspecified), the composite z-score is -0.258.

Regarding `CN(C)C(=O)[C@]1(Cc2ccccc2CN=[N+]=[N-])N=C(c2ccc(OCCCO)cc2)O[C@@H]1c1ccccc1`, the composite z-score was -0.147.

Regarding `Cc1ccc(S[C@]2(C(=O)O)CC(=O)N(C3CCCCC3)[C@@H]2c2ccc(CO)cc2I)cc1`, the composite z-score is -0.231.

Turning to `CCOC(=O)C[C@H]1[C@H](OC(=O)c2cc3ccccc3oc2=O)[C@@H](NC(=O)CC(C)C)c2cc(OCCCO)ccc2N1C(=O)c1ccc2ccccc2n1`, the composite z-score came out at 0.409.

`CCOC(=O)C[C@H]1[C@H](OC(=O)c2ccc(-c3ccccc3)cc2)[C@@H](NC(=O)CC(C)C)c2cc(OCCCO)ccc2N1C(=O)c1ccc2ccccc2n1`: the composite z-score came out at 0.273.

In the case of `CCOC(=O)C[C@H]1[C@H](OC(=O)c2ccc(C(=O)c3ccccc3)cc2)[C@@H](NC(=O)c2ccc3ccccc3n2)c2cc(OCCCO)ccc2N1C(=O)Cc1ccc(OC)cc1`, the composite z-score worked out at 0.239.

For `COc1ccc([Si](C)(C)[C@@H]2[C@@H](CC(=O)N(CCO)Cc3ccccc3)O[C@]3(C(=O)N(Cc4cccc(N5CCCCC5=O)c4)c4ccccc43)[C@H]2C)cc1`, the composite z-score amounted to 0.419.

For `COC(=O)[C@]1(CCS(=O)(=O)c2ccccc2)N=C(c2ccc(OCCCO)cc2)O[C@@H]1c1ccccc1N=[N+]=[N-]`, the composite z-score was determined as 0.666.

Take `COC(=O)[C@@]1(Cc2ccccc2)[C@H]2c3cc(C(=O)N4CCCC4)n(CCc4ccccn4)c3C[C@H]2CN1C(=O)c1ccccc1`: the composite z-score was -0.37.

In turn, `CCCN1C(=O)[C@@]2(Cc3ccccc31)N=C(c1ccc(OCCCO)cc1)O[C@H]2c1ccccc1` came in with a composite z-score of 0.335.

`COC(=O)[C@@]1(Cc2ccc(F)cc2)[C@H]2c3cc(C(=O)N(C)C)n(Cc4ccc(OC(F)(F)F)cc4)c3C[C@H]2CN1C(=O)c1ccccc1` displayed a composite z-score of 0.0583.

As to `CC(=O)N1CC2(CC2)CC1c1ccccc1` (stereo unspecified), the composite z-score is -0.0538.

`CC(C)[Si](C#CCCCC#N)(O[C@H](c1ccccc1)c1cn(Cc2ccccc2)nn1)C(C)C` came in with a composite z-score of 0.869.

Take `COCCOC(=O)N1C(=O)[C@@]2(c3cc(C#CC4(O)CCCCCC4)ccc31)[C@H](c1ccc(O)cc1)N1[C@H](c3ccccc3)[C@H](c3ccccc3)OC(=O)[C@H]1[C@@H]2C(=O)N1CCN(c2ncccn2)CC1`: the composite z-score came out at 0.063.

For `CC1=C2[C@@H](CCc3ccccc3)OB(O)C[C@@H]2[C@@H]2C(=O)N(Cc3ccccc3)C(=O)[C@@H]2C1`, the composite z-score turned out to be 0.405.

`CCOC(=O)C[C@H]1[C@H](OC(=O)Cc2ccc3c(c2)OCO3)[C@@H](NC(=O)C2CCCCC2)c2cc(OCCCO)ccc2N1C(=O)c1ccccc1` yielded a composite z-score of 0.351.

In the case of `COCCCNC(=O)[C@@]1(CCC(=O)OC(C)(C)C)N=C(c2ccc(OCCCO)cc2)O[C@H]1c1ccccc1N=[N+]=[N-]`, the composite z-score came to 0.795.

On to `[N-]=[N+]=Nc1ccccc1C[C@]1(C(=O)NCC(O)CO)COC(c2ccc(OCCCO)cc2)=N1` (stereo partly specified), for which the composite z-score was -0.975.

As for `CCCC[C@@H](O)C1=C(COC)C[C@H]2C(=O)N(C)C(=O)[C@H]2[C@H]1CO`, the composite z-score was 0.339.

In turn, `CCCCCCc1nc(Cc2cc(OC)c(OC)c(OC)c2)cc2c1[Si](C(C)C)(C(C)C)OC2` had a composite z-score of 0.5.
